# Results: PubChem BioAssay (NCI)
# This is part of a sample that, as a whole, favours compounds with a hit. Of some 83,000 tested, about 20% had one in any assay.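 Growth was measured after 48 h exposure to one concentration of compound in 96-well plates. Values under 10 count as active.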 The source made the active and inactive calls.
# Test system: SF-268 CNS
# Test: NCI-60 one-dose screen, 48 h (100 = growth as untreated, 0 = no growth, -100 = all killed)
# Conditions: 10 µM unless noted
row,Structure (SMILES),growth
1,Cc1[nH]ccc2cc3nc4ccccc4c3cc12,40% (inactive)
2,NS(=O)(=O)c1ccc(-n2ncc3c(N/N=C/c4ccccc4)ncnc32)cc1,76.9% (inactive)
3,O=C(C(=O)c1cc(Br)ccc1O)c1cc(Br)ccc1O,38.1% (inactive)
4,COc1ccc(-c2cnc(SCC(=O)Nc3ccc(-c4nc5ccccc5s4)cc3)n2-c2ccc(OC)cc2)cc1,100% (inactive)
5,N#CSCC1CC(O)(c2ccccc2)C(c2ccccc2)C(c2ccc(Cl)cc2)O1 (stereo not given),-34.1% (active)
6,OCc1n(Cc2ccc3ccccc3c2)cc[n+]1Cc1ccc2ccccc2c1,60.7% (inactive)
7,c1ccc(-c2nc(Nc3nccnn3)c3ccccc3n2)cc1,98% (inactive)
8,CCOC(=O)/C=C1/SC(=Nc2ccc(C#N)cc2)N(Cc2ccco2)C1=O,73.2% (inactive)
9,Cc1cnc2nc(-c3ccc(N(C)C)cc3)cn2c1,122% (inactive)
10,COc1ccc2c(c1)c(CC(=O)[Se]C)c(C)n2C(=O)c1ccc(Cl)cc1,-26.5% (active)
11,COc1cc(/C=C/C(=O)C(C(=O)/C=C/c2ccc(OC(=O)CCNc3nnc(C)s3)c(OC)c2)C(=O)CCNc2nnc(C)s2)ccc1OC(=O)CCNc1nnc(C)s1,19.8% (inactive)
12,O=C1C2C(C(=O)N1CC[Se][Se]CCN1C(=O)C3C(C1=O)[C@H]1C=C[C@@H]3C1)[C@H]1C=C[C@@H]2C1 (stereo not given in full),-45.8% (active)
13,COc1ccc(OC)c(CCn2cncc2-c2c[nH]c3cc(Br)ccc23)c1,45.6% (inactive)
14,CN(C)c1ncnc2c1ncn2C1CCCCO1 (stereo not given),106% (inactive)
15,COc1ccc2c(c1)sc1nc(-c3ccc(Br)cc3)cn12,118% (inactive)
16,O=C(Nc1ccccc1OC(=O)c1ccccc1)c1ccccc1,47.3% (inactive)
17,Cc1csc(C#Cc2cncc(O)c2)n1,131% (inactive)
18,COc1ccc2nc(NC(=O)CN3CCn4c(nnc4C(F)(F)F)C3)sc2c1,93.5% (inactive)
19,CCOC(=O)C(Br)=P(c1ccccc1)(c1ccccc1)c1ccccc1,120% (inactive)
20,C=CCN(/C=C/CN(CC=C)CC=C)CC=C,105% (inactive)

row,Structure (SMILES),growth
1,O=C1NC(=S)S/C1=C\c1cc(Br)ccc1O,90.1% (inactive)
2,COc1ccc(C(=O)/C=C/c2cccc(Nc3ccnc4cc(Cl)ccc34)c2)cc1,39% (inactive)
3,CCCCCCCCCCOC(C)=O,106% (inactive)
4,O=C1C(=O)c2c(nc3ccc(Cl)cn23)-c2ccccc21,-95.3% (active)
5,CC(=O)OCC(=O)[C@@]1(O)CC[C@H]2[C@@H]3CCC4=CC(=O)CC[C@]4(C)[C@@]3(F)[C@@H](O)C[C@@]21C,91.5% (inactive)
6,CCc1nn2c(-c3ccc(Cl)cc3C)c(-c3cc(OC)c(OC)c(OC)c3)nc2s1,93.4% (inactive)
7,COc1cc(/C=C/C(=O)C(C(=O)/C=C/c2ccc(OC(=O)CCNC34CC5CC(CC(C5)C3)C4)c(OC)c2)C(=O)CCNC23CC4CC(CC(C4)C2)C3)ccc1OC(=O)CCNC12CC3CC(CC(C3)C1)C2 (stereo not given),28.2% (inactive)
8,CN(C)c1ccc(-c2nc3ncc(Br)cc3o2)cc1,114% (inactive)
9,CCCc1n(Cc2ccc3ccccc3c2)cc[n+]1Cc1ccc2ccccc2c1,7.55% (active)
10,N#Cc1c(-c2ccccc2)cc(-c2ccccc2)n(CCC(=O)O)c1=O,67.4% (inactive)
11,C=C1CCC2C3(C)COC(c4ccccc4)OC3CCC2(C)C1C/C=C1/C(=O)OCC1OC(C)=O (stereo not given),102% (inactive)
12,O=C(CNC(=O)c1cccc2ccccc12)Nc1ccccc1Cc1ccccc1,48.6% [5 µM] (inactive)
13,COC(=O)C1=CCC(n2cnc3c(N)ncnc32)O1 (stereo not given),121% (inactive)
14,O=C(NC1CCCCC1)c1ccc(Nc2ncnc3c2cnn3-c2ccccc2)cc1,36.9% (inactive)
15,COc1ccc(-c2cc(-c3cccnc3)nc3sc(C(=O)Nc4ccccc4)c(N)c23)cc1OC,69% (inactive)
16,Clc1ccc(C2=NN(c3ccc(Cl)cc3)C(c3cccc(Nc4ccnc5cc(Cl)ccc45)c3)C2)cc1 (stereo not given),84.3% (inactive)
17,CCCCN=C(N)c1ccc(OCCSCCOc2ccc(C(N)=NCCCC)cc2)cc1,35.6% (inactive)
18,C/C(=C\CCc1ccoc1)CC/C=C(\C)CCCC1COC(=O)C1 (stereo not given),107% (inactive)
19,Oc1c(Cl)cc(Oc2cc(Cl)c(O)c(CN3CCOCC3)c2)cc1CN1CCOCC1,87.9% (inactive)
20,CCOC(=O)CCN(c1c(Cl)ssc1=O)C(C)C,113% (inactive)
